# Test results taken from PubChem BioAssay AID720582 (The Scripps Research Institute Molecular Screening Center, 2013).
# Out of some 370,000 compounds screened, about 2,300 (0.62%) were called active. The entries come from a sample that favours actives as a whole. Unmarked numbers belong to inactive results.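 Rule for the calls: active = inhibition above a per-campaign cutoff equal to the mean of compounds falling between control-based bounds plus 3 SD (cut at about 20% in these data); inactive = the rest.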
# Target: Disintegrin and metalloproteinase domain-containing protein 10 (Homo sapiens) (UniProt O14672)
# Sequence (O14672 214-748 limits assumed): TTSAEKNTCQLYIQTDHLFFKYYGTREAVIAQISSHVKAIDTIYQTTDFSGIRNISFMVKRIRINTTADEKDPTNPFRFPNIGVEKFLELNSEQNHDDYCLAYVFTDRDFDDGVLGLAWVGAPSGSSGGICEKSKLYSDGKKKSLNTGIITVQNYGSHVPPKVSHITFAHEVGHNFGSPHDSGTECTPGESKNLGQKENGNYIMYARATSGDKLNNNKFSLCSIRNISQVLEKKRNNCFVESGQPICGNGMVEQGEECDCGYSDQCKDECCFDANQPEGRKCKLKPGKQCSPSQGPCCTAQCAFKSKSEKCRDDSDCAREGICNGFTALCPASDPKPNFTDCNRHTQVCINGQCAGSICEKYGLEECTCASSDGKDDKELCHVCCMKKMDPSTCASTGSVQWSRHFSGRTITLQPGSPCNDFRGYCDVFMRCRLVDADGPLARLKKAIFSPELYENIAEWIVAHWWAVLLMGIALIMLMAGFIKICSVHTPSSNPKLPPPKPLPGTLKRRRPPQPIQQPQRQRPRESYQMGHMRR
# Experiment: blockers of ADAM10 peptide cleavage – biochemical, QFRET, HTS, primary screen (AID 720582);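 note: 0% = DMSO wells while the 100% control is not disclosed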
# Settings: recombinant ADAM10, EDANS/DABCYL FRET peptide cleavage, 3 h; at 7 µM; active compounds read high
row,Structure (SMILES),inhibition
1,O=C1NC(Nc2nc3ccccc3s2)(C(F)(F)F)C(=O)N1C1CCCCC1 (centres undefined),21% (active)
2,CCC(CO)Nc1cccc2c1S(=O)(=O)N(Cc1cn(Cc3ccccc3C(F)(F)F)nn1)Cc1ccccc1O2 (centres undefined),-15.3%
3,COC(=O)[C@]12C[C@H](CC(=O)NCc3ccccc3)C(=O)N(Cc3ccccc3)C1=C[C@H](COCc1ccccc1)O[C@@H]2C,6.96%
4,CCCC(=O)Nc1ccc(C(=O)NCCCn2ccnc2)cc1,-4.06%
5,N#C/C(=C\c1cccnc1)C(=O)Nc1ccc(SC(F)F)cc1,9.34%
6,CCCOc1ccc(Oc2c(Cl)cnn(Cc3cccc4ccccc34)c2=O)cc1,-13%
7,O=C(Nc1cccc(S(=O)(=O)Nc2ccc(Cl)cc2)c1)c1ccc2c(c1)OCCO2,20.5% (active)
8,COc1ccnc(C(=O)N2CCC(Oc3cccnc3)CC2)c1,1.62%
9,CCCC(=O)n1nc(NCc2ccc(OC)cc2)nc1NCc1ccc(OC)cc1,21.3% (active)
10,COc1cccc(C2=CC(=O)C[C@H](c3ccc(OC)c(OC)c3)C2)c1,1.42%
11,N#Cc1nc(COc2ccc(Cl)cc2)oc1N1CCCC1,1.11%
12,c1csc(-c2nnc(SCc3nc4ccccc4[nH]3)o2)c1,-40.8%
13,O=C1CC(c2ccc3c(c2)OCO3)N=C2N(CC3CC3)C/C(=C/c3ccccc3)N12 (centres undefined),-2.63%
14,C#CCN(C[C@@H]1[C@@H](OC(=O)NC2CC2)[C@@H](OC(=O)NC2CC2)Cn2c(=O)ccc(=O)n21)S(=O)(=O)c1ccc(C)cc1,-5.52%
15,CCOc1ccc(Nc2oc(Cc3ccccc3)nc2C#N)cc1,23.6% (active)
16,COc1cccc(/C=C2\CC3(OC(C)=O)CCCN2C3)c1 (centres undefined),3.53%
17,CSCCC1NC2(C(=O)Nc3ccc(Cl)cc32)[C@@H]2C(=O)N(C3CCCC3)C(=O)[C@H]12 (some centres undefined),11.7%
18,COC(=O)c1cc(S(=O)(=O)N2CCN(C(=O)C3CCCO3)CC2)cn1C (centres undefined),-4.05%
19,Cc1nc(CNc2ncnc3ccc(-c4ccc5c(c4)OCO5)cc23)cs1,-136%
20,N/C(Cc1ccc([N+](=O)[O-])cc1)=N\OC(=O)C1CCCCC1,-1.46%
21,COc1ccc(-n2c(SCC(=O)Nc3ccc4cn[nH]c4c3)nnc2-c2cccnc2)cc1,3.52%
22,O=C(/C=C/c1ccc(F)cc1)NC(=S)NNC(=O)c1cccnc1,22.8% (active)
23,CC(C)C(C#CC1CC1)N(Cc1ccc2c(c1)OCO2)C(N)=NC(=O)/C=C/c1cccc(C(F)(F)F)c1 (centres undefined),-4.29%
24,CC1Cc2ccccc2N1C(=O)CSc1nc2ccccc2o1 (centres undefined),3.31%
25,CCS(=O)(=O)Nc1ccc(C2=NN(S(=O)(=O)c3ccc(F)cc3)C(c3ccco3)C2)cc1 (centres undefined),4.53%

row,Structure (SMILES),inhibition
1,CCOC(=O)c1cccc(NC(=O)CN(C)S(=O)(=O)c2ccc(-c3cocn3)s2)c1,8.22%
2,COc1cccc(CNC(=O)CCC2CCCN(Cc3ccc(OC(F)F)cc3)C2)c1 (centres undefined),-2.49%
3,COc1ccc(OCC(=O)OCC(=O)Nc2ccc(S(=O)(=O)N3CCCCC3)cc2)cc1,-5.59%
4,COc1ccc(Cl)cc1NC(=O)CN(C)C(=O)CCCc1c[nH]c2ccccc12,56.1% (active)
5,CC(C)Oc1cc(F)ccc1-c1cc(C(=O)Nc2cccc(Cl)c2)[nH]n1,22.1% (active)
6,Cc1cc(C)cc(NS(=O)(=O)c2ccc(Oc3ncc(C(F)(F)F)cc3Cl)cc2)c1,24% (active)
7,Cc1ccc(Cn2cc(CN3[C@@H](CC(C)C)COc4ccc(Cl)cc4S3(=O)=O)nn2)cc1,2.6%
8,COC(=O)[C@]12C[C@H](CC(=O)NCc3ccccc3)C(=O)N(CCC3=CCCCC3)C1=C[C@H](C(C)C)O[C@@H]2C1CC1,15.1%
9,CCn1c(CNc2ccc(OC)cc2)nnc1SCC(=O)c1ccc(OC)cc1,-4.28%
10,COc1ccc(-n2c(COc3ccc(C)cc3)nnc2SCC(=O)Nc2ccc(Oc3ccccc3)cc2)cc1,-2.63%
11,CC(NCc1ccco1)C(=O)N1CCCCC1 (centres undefined),-0.25%
12,COc1ccc(NS(=O)(=O)c2ccc(N3CCOCC3)c(NC(=O)c3ccccc3Br)c2)cc1,6.43%
13,Cc1ccc(OCc2nc(C#N)c(N3CCCC3)o2)cc1,-0.05%
14,COc1cc(/C=N/n2c(C)n[nH]c2=S)ccc1OCc1ccccc1,20.3% (active)
15,O=C(CSc1nnc(-c2ccccn2)n1-c1ccc(Cl)cc1)Nc1ccccc1-c1ccccc1,1.01%
16,Cc1cccc(C2c3[nH]c4ccccc4c3CCN2C(=O)c2cc(-c3cccn3C)n[nH]2)n1 (centres undefined),20.4% (active)
17,CC(CCN1CCC(C(O)(c2ccccc2)c2ccccc2)CC1)Oc1ccc(Cl)cc1 (centres undefined),6%
18,Cc1c(C(C)c2ccccc2O)[nH]c2ccccc12 (centres undefined),11.8%
19,COC(=O)[C@]12C[C@H](CC(=O)N3CCOCC3)C(=O)N(Cc3ccc(Cl)cc3Cl)C1=C[C@H](COCc1ccccc1)O[C@@H]2C,0.45%
20,C#CCN(C[C@H]1[C@H](OC(=O)NC2CCCC2)[C@H](OC(=O)NC2CCCC2)C[C@H]2C(=O)N(c3ccccc3)C(=O)[C@@H]12)S(=O)(=O)c1ccc(C)cc1,29.4% (active)
21,O=C(c1ccccc1)c1ccc(-c2ccccc2C(=O)NC2CCCCN(Cc3ccc(Cl)cc3)C2=O)cc1 (centres undefined),0.76%
22,CC(=O)OC12CCCN(C1)/C(=C/c1ccncc1)C2 (centres undefined),-16.8%
23,COc1ccc(-n2c(SCC(=O)NC3CCCC3)nnc2-c2ccncc2)cc1,-6.99%
24,Cc1ccc(OCc2nnc(SC/C=C/c3ccccc3)n2Cc2ccco2)cc1,21.3% (active)
25,CC(C)(C)OC(=O)NCc1cc(F)ccc1/C=C/S(=O)(=O)NCCc1ccccc1,11.5%

row,Structure (SMILES),inhibition
1,O=C(CSC1=NCCS1)Nc1nc(-c2ccccc2)cs1,20.3% (active)
2,Cc1cccc([C@@H]2[C@@H]3C(=O)N(Cc4ccccc4)C(=O)[C@@H]3[C@]3(Cc4ccc(Cl)cc4)C(=O)N(c4cccc(Cl)c4)C(=O)N23)c1,-4.37%
3,CC(=O)N1CCCN(C2=Nc3ccccc3Sc3ccccc32)CC1,1.32%
4,S=c1[nH]nc(CSCc2ccc(Cl)cc2Cl)n1-c1ccccc1,15.5%
5,Cc1[nH]c2ccccc2c1C(=O)CN1CC(C)CC(C)C1 (centres undefined),-6.1%
6,N/C(Cc1ccc([N+](=O)[O-])cc1)=N\OC(=O)COc1ccc2ccccc2c1,29.3% (active)
7,CCOC(=O)[C@]12CCCCC/C=C\1N(Cc1ccc(OC)cc1)C(=O)[C@H]2CC(=O)NCCCN1CCCC1=O,-0.03%
8,Cc1cc(NS(=O)(=O)c2ccc(NC(=O)CSc3nnc(-c4ccc(C(C)(C)C)cc4)n3Cc3ccco3)cc2)nc(C)n1,5.55%
9,CCOC(=O)[C@]12CCCC=C1N(CCCOC)C(=O)[C@@H]2CC(=O)N1CCOCC1,-0.44%
10,C[C@@H]1ON(C)[C@H]2C[C@H]3c4[nH]c5cccc(-c6ccc7c(c6)OCO7)c5c4CCN3C[C@@H]12,-72.8%
11,COc1ccc(NS(=O)(=O)c2ccc(C)c(C(=O)NNC(=O)c3csc(N4CCOCC4)n3)c2)cc1,26% (active)
12,O=C(COC(=O)Cc1c[nH]c2ccccc12)NCCc1ccccc1,7.22%
13,O=C(COC(=O)COc1ccccc1F)Nc1cccc(S(=O)(=O)N2CCCCC2)c1,-11.9%
14,Cc1ccc(CC(=O)Nc2ccc(S(=O)(=O)N3CCOCC3)cc2)cc1C,9.05%
15,O=C(NCCc1c[nH]c2ccc(Cl)cc12)c1ccc([N+](=O)[O-])cc1,-1.95%
16,CCCCCc1c(-c2cccc(Br)c2)ncn1CCc1ccccc1OC,-0.06%
17,CCCCC(=O)NNC(=S)NC(=O)C(c1ccccc1)c1ccccc1,7.07%
18,O=C(NN1C(=O)C2C3C=CC(C4CC34)C2C1=O)c1ccc(Cl)cc1 (centres undefined),-2.31%
19,Cn1nc(C(F)(F)F)c(C(=O)Nc2cccc(C(F)(F)F)c2)c1SCc1ccc(Cl)cc1,43.5% (active)
20,CCOc1ccccc1NC(=O)c1cc(S(=O)(=O)N2CCC3(CC2)OCCO3)ccc1F,-1.65%
21,O=C(NCc1cccs1)C1CCN(S(=O)(=O)c2ccccc2[N+](=O)[O-])CC1,7.43%
22,O=C(O)c1cc(S(=O)(=O)N(Cc2ccccc2)c2ccccc2)ccc1Cl,2.05%
23,CSc1ccc(C#N)cc1NC(=O)c1ccc(Cl)cc1,7.58%
24,C=CCC[C@@H](Cc1ccc(F)cc1)C(=O)O[C@H](CNC(=O)[C@H](CC=C)CC(=O)N(CCO)Cc1ccccc1)c1ccccc1,31.3% (active)
25,O=C1CC[C@@]23CCCN2C(=O)CCC[C@H]3[C@H]1Cc1ccccc1,-4.62%

row,Structure (SMILES),inhibition
1,COC(=O)c1ccccc1Sc1c(/C=N/OCc2ccc(Cl)cc2)c(C(F)(F)F)nn1C,-2.32%
2,CC(C)N1CCCCC(NC(=O)c2ccc3ccccc3c2)C1=O (centres undefined),-1.93%
3,O=C(CCS(=O)(=O)c1ccccc1)Nc1ccc(Cl)c(Cl)c1,-2.68%
4,Cc1cccc(C(=O)Nc2c(-c3ccc(F)cc3)nc3ncccn23)c1,-329%
5,C=CC[C@@H](CC(=O)N[C@H](CO)Cc1ccccc1)C(=O)N[C@@H](COC(=O)[C@@H](CC=C)Cc1ccc(F)cc1)Cc1c[nH]c2ccccc12,0.04%
6,COc1ccc(N2CCN(CCNS(=O)(=O)c3ccc([N+](=O)[O-])cc3)CC2)cc1,5.38%
7,Cc1ccc(NC(=O)Nc2cc(C)nn2-c2ccccc2)cc1,-2.62%
8,Cc1ccc(S(=O)(=O)c2c(COC(=O)c3cccc(Cl)c3)c(-c3ccccc3)nn2C)cc1,4.59%
9,CC(=O)C1(C(=O)Nc2nccs2)CC(c2ccccc2C(F)(F)F)=NO1 (centres undefined),-3.94%
10,O=C(OCc1ccc(-c2ccccc2)cc1)c1cccc(O)c1,23.1% (active)
11,O=C(N1CCOCC1)N1CC[C@H]2[C@H](CCCN2Cc2ccc(F)cc2)C1,-0.66%
12,CCOc1ccc(Br)cc1S(=O)(=O)Nc1ccc(C(=O)OC(C)C(=O)N(C)c2ccccc2)cc1 (centres undefined),22.5% (active)
13,Cc1nc2ccc(C(=O)N3CCN(C(=O)C(C)(C)C)CC3)cc2n1C1CCCC1,1.94%
14,CC(C)CNC(=O)OCc1cn(Cc2ccc(F)cc2)nn1,2.74%
15,CC(C)(C)c1ccc(CSc2nnc(-c3cccs3)o2)cc1,-4.29%
16,COC(CNC(=O)[C@H](Cc1ccccc1)NC1(C(=O)NC2CCCCC2)CCCCC1)OC,4.93%
17,O=C(COC(=O)Cc1ccc(Br)cc1)Nc1ccc(N2CCOCC2)cc1,-15.2%
18,COc1cc(NC(=O)c2cc(-c3ccc(F)cc3OC(C)C)n[nH]2)cc(OC)c1OC,9.02%
19,COc1ccc(-c2cc(-c3nnc(SCc4ccc([N+](=O)[O-])cc4)n3N)[nH]n2)cc1,0.29%
20,COc1ccc(N2CCN(CCNS(=O)(=O)c3ccc(Cl)s3)CC2)cc1,0.29%
21,S=c1[nH]ccn1-c1ccc(Cl)cc1,-2.53%
22,COc1ccc(C(C(=O)NC2CCCCC2)N(C(=O)CCl)c2ccccc2Cl)cc1 (centres undefined),-8.69%
23,COC(=O)C1CN(Cc2ccc(F)cc2)CCS(=O)(=O)N1Cc1ccc(Cl)cc1 (centres undefined),-0.23%
24,CC(C)C(=O)Nc1cccc(NC(=S)NC(=O)C(c2ccccc2)c2ccccc2)c1,21.2% (active)
